# Experimental data: the supplement of paper PMC6555819
# Experiments:
# Experiment in all cases: PBM binding z-score (relative to random genomic background probes); higher = stronger binding; sequences stand for … in GC…GCGATTGACAGCGTAGAATGAAGG
# [1] = test system: RARb homodimer (NR concentration 270 nM)
# Method in brief: (§1)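 Scanned fluorescence from custom Agilent 4×180K protein-binding microarrays was regression-normalized. Binding z-scores use random background probes as reference. Ligand-free nuclear receptor dimers were incubated on the arrays for 1 h and detected with antibodies against each partner (one per run).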
# [2] = test system: RARg:RXRa (NR concentration 270 nM, RXRa partner concentration 90 nM)
# Method in brief: as §1
# [3] = test system: RARg homodimer (NR concentration 270 nM)
# Method in brief: as §1
# [4] = test system: RXRa DBDmut IVT, anti-RXR (DBD mutation: RXRa K156A/R161A, NR concentration 90 nM)
# Method in brief: as §1
# [5] = test system: RXRa homodimer (NR concentration 180 nM)
# Method in brief: as §1
# [6] = test system: THRa:RXRa (NR concentration 90 nM, RXRa partner concentration 90 nM)
# Method in brief: as §1
# [7] = test system: THRa homodimer (NR concentration 90 nM)
# Method in brief: as §1
# [8] = test system: VDR homodimer (NR concentration 270 nM)
# Method in brief: as §1
Sequence,PBM binding z-score [1],PBM binding z-score [2],PBM binding z-score [3],PBM binding z-score [4],PBM binding z-score [5],PBM binding z-score [6],PBM binding z-score [7],PBM binding z-score [8]
CAAACTAGGTCACGACAGGTCAAAGTCGAATGAC,4.83,6.43,6.78,2.05,6.08,5.05,2.47,2.23
CCTTACGGGTCACTGCCAGGTTATAGCATTTGGA,3.13,5.43,4.16,1.46,4.62,3.4,0.811,1.47
GCTGCTAGGTCAGGTTGGTCAGCTAGCGGGTACG,2.7,2.69,3.44,0.414,0.963,1.71,0.421,-0.146
ATATCAAGGTGATCGTGAGGTCGTTGATACTAAC,1.5,2.42,1.24,0.829,1.61,3.46,2.27,2.79
AGCTCTAGGTAACAAGTTCAGTGAAAGAGAGGAC,1.92,1.12,1.23,0.916,0.551,1.49,0.681,2.64
CAGCCCAGGTCAGGGCCAGTATAGGAGGAACGTT,2.54,3.15,3.67,-0.41,2.25,2.73,1.48,0.168
TCATATAGGTAAAAAGGTGAAAGTCCGTAAGTTA,2.04,2.48,1.06,1.71,2.42,1.55,0.644,0.718
CCTTACGGGTCACTCCAGGTTATAGCCTCGGAGT,3.1,4.3,4.02,1.01,4.02,5.14,0.467,1.13
ATCTCTAGGTAAAGACAGTTCAGTGAATGCAAAT,0.886,0.452,0.798,0.247,0.363,1.05,0.425,1.14
CGTGCTAGGTCAATGGTCAGCTAAAGCAGCTCGC,2.95,3.8,4.95,1.67,2.31,2.23,0.655,0.301
TTACCAAGGTGAGCTGAGGTTGTTGATCCAACTC,0.122,-0.185,0.109,-0.414,-0.0103,3.29,0.439,-0.373
CTACCAAGGTGAACAATGTCGTTGATTACTATTC,1.24,0.711,0.812,0.62,0.563,2.04,1.01,0.118
ATCTCTAGGTAAGACTCAGATCAGTGAAGAACGC,-0.0502,0.253,0.295,0.0225,0.0293,0.242,0.333,0.414
CCTAGTTGGTCAAAGTCACACACGCTATAGGTAC,1.28,0.912,1.23,0.833,0.561,0.212,0.467,0.811
CCAGACAGGTGAGAAGGTAACCCAGCCTCGATTA,0.888,0.695,0.557,-0.131,0.558,0.444,0.455,-0.253
GCTACTAGGTCAGGTTGGTCAGCTAACGGGTACG,2.98,2.63,3.84,0.551,1.24,1.85,1.16,0.983
CATACAGGGTCAGCAAGGCCAGAGTAGGGACGGC,3.4,4.63,5.18,1.92,4.64,3.29,1.03,2.08
AGAATGAGGTTACCAAAGATCTGGGAAACGCTTG,0.57,1.94,1.49,0.786,2.42,2.51,0.542,0.122
TAGCCTAGGACATTGGGCCAGTATAGTACGCATC,-0.251,-0.0558,0.0958,-0.671,-0.0784,0.281,-0.00513,-0.291

Sequence,PBM binding z-score [1],PBM binding z-score [2],PBM binding z-score [3],PBM binding z-score [4],PBM binding z-score [5],PBM binding z-score [6],PBM binding z-score [7],PBM binding z-score [8]
CCTGCTAGATCAATGGTCAGCTAAAGCAGCTCGC,-0.343,-0.647,-0.492,0.00874,-0.596,-0.908,-1.01,-0.711
ATATGTAGGTTGGCTGGGGTCATTCAGACTAGGC,3.37,3.5,2.19,1.81,5.15,4.72,3.62,5.57
GCTAGCAGGCGATTTGGGTCACTCAATGACGGGC,1.23,0.467,0.586,-0.454,0.643,1.91,0.374,-0.295
GGAACGAGGGCATCCGAGTTGATAGCATGGCGAT,0.756,1.28,1.71,2.26,0.974,3.08,-0.359,2.33
CCTTACGGGTCACTGACAGGTTATAGTATTTGGA,3.11,5.61,4.34,1.85,5.18,3.04,0.562,1.17
CCTGGGAGGACAGAAGGTCAGAGCTGTCCGCTTT,3.38,3.49,3.63,-0.277,1.92,2.69,0.124,0.289
ACAGACAGGTGAGTGGAGGTAACTCAGCTGGACG,0.51,0.417,0.421,-0.468,0.451,2.29,-0.0738,-0.0506
CAAACTAGGTCACAGAGGTCACAGTCCGTGCGTA,5.65,7.17,7.58,2.76,7.39,4.67,3.58,6.14
TCTGATAGGTCAGTTGGTCAGCTAACGAGCTGCC,2.94,3.32,4,1.1,2.15,0.722,-0.367,-0.342
ACTTATGGGTCAACGAGGTTATAGCACGCGTATA,3.67,5.04,5.1,1.92,5.18,3.79,1.03,2.82
AGTCAAAGTTCACTAGGTGACGTAAGATTCAGCT,4,5.11,5.68,4.42,3.96,2.33,0.0713,3.73
TCTTGTAGATCAGCAGGTTAAGAAGGCTGGCCAA,0.175,0.0178,-0.229,0.672,0.428,0.192,-0.361,-0.0588
TCATATAGGTAAACGTGAAAGTCGAACGATATGA,-0.329,0.415,0.326,0.8,0.894,-0.0868,-0.279,-0.33
AGTCAAAGTTCATCTAGGGAACGTAAGATATGCT,3.82,5.57,6.19,4.67,4.53,2.92,-0.658,4.63
ATCTAAAGGTCGTGAGGTGAGTATACAGAAAGGC,3.14,4.55,4.01,2.22,5.37,3.44,1.84,1.7
GCTTACGTGTCAAAGGTTATAGCATGAATAGAAT,1.28,3.21,1.5,0.885,4.41,1.81,-0.725,-0.00185
GATACAGGGTCAAGGCCGGAGTACGCGTATTGAT,3.43,5.35,5.4,2.23,5.79,3.46,1.03,1.78
CCGAGTAGGTTATAGGGCATTCAGGCAACGGTGA,1.33,0.821,0.848,0.485,1.19,0.932,0.256,0.435
CCGACTGGGGAAAAGGTTACCATACTCAGTACGA,1.79,1.37,0.901,0.237,1.86,1.05,-0.101,0.0305

Sequence,PBM binding z-score [1],PBM binding z-score [2],PBM binding z-score [3],PBM binding z-score [4],PBM binding z-score [5],PBM binding z-score [6],PBM binding z-score [7],PBM binding z-score [8]
GCTGTTAGGTCAACTGATGGTCAGCTAAAGCTCG,3.65,5.62,5.67,2.11,3.51,3.62,2.59,0.277
TCTATTAGTTCATTAGGGCAACCGAAACAGCGGA,2.52,2.4,2.37,3.46,1.12,1.45,0.899,3
CGAACGAGGGCATGCGTTGATAGCAAATGCCGAT,0.766,1.03,1.55,2.39,0.91,0.988,-0.0968,1.21
CCTACCGGGCCAAGGTCATTGATCAGTCAAAGCA,3.48,3.89,3.32,0.804,3.5,3.58,2.77,3.08
GCTAGTTGGTCAGTAAGAGGTCACACACCGGTCG,4.7,4.94,3.87,0.674,4.5,3.58,2.63,3.38
ACTATTAGTTGACTTAGCGCAACCGATACGACGC,-0.331,0.0723,0.494,0.553,0.244,-0.258,-0.16,0.12
CCGAGTTGGTCAGGAGGTCACACACCGGATATGA,4.31,5.33,4.41,1.8,4.96,3.47,2.02,3.09
CAAACTACGTCACAGAGGTCAAAGTCCGTGCGTA,4.71,5.46,4.64,1.87,6.27,3.7,1.47,4.03
CCTAGTTGGTCATGGTCACACACGCTATAGGTAC,1.56,1.06,1.54,0.565,0.699,0.458,0.619,0.905
AGAACGAGGGCACGCTGAGTTGATAGAAGAGTAG,1.17,1.97,2.31,1.83,1.29,1.91,-0.0196,1.72
TCTTGTACATCAGCAGGTTAAGAAAGCTGGCCAA,0.266,0.217,-0.00852,0.924,0.606,0.455,-0.157,0.111
CGTCCACGGTCAAAGGTCAGTGAAGAGATGACGG,4.48,6.76,6.04,0.983,7.05,3.11,0.0529,0.561
CCTATTATTTGACCATAAGGGCAACCGAAGCTCG,2.16,1.05,1.21,1.06,0.762,1.83,2.31,2.19
CCTCGGAGGACAACAGGAGGTCAGAGATGCCAGA,3.66,3.42,3.31,0.124,1.95,2.83,1.02,1.41
ACAGAGAGGTGATGAAGGTAACTCAGGCTATCAT,0.584,0.531,0.832,-0.266,0.587,1.33,0.312,-0.222
GCAGACAGGTGAAACGCAGCTAACTCAGGGTGGC,-0.474,-0.209,-0.0146,-0.543,-0.0388,-0.192,-0.872,-1.11
ACTAGCATGCCAAGGGTCACTCAAGATTAGTCCG,3.83,3.77,3.69,0.719,3.91,2.75,0.299,1.64
ATATGTAGGTAAGCTGGGGTCATTCAGACTAGGC,3.48,3.82,2.24,1.8,5.36,4.65,3.38,4.3
ACAGACAGGTGAGTGAAGGTAACTCTGCTGGACG,0.091,0.24,0.455,-0.298,0.622,1.52,-0.492,-0.195
